Reference: ChEMBL document CHEMBL3433997, “St. Jude Leishmania screening dataset” (2016)

Experiments:
Format in all cases: functional
[1] = target: Solute carrier family 2, facilitated glucose transporter member 1 (Homo sapiens) (UniProt P11166); test: ST_JUDE_LEISH: Cytotoxicity at 2uM final concentration against transgenic Leishmania Mexicana promastigotes LmGLUT1 that are glucose transport deficient and complemented with the human glucose transporter GLUT1. Activity is measured by DNA content using SYBR green in vitro
[2] = target: Hexose transporter 1 (Plasmodium falciparum) (UniProt O97467); test: ST_JUDE_LEISH: Cytotoxicity at 2uM final concentration against transgenic Leishmania Mexicana promastigotes LmPfHT that are glucose transport deficient and complemented with the Plasmodium falciparum hexose transporter. Activity is measured by DNA content using SYBR green in vitro
[3] = target: Glucose transporter (Leishmania mexicana) (UniProt O61059); test: ST_JUDE_LEISH: Cytotoxicity at 2uM final concentration against transgenic Leishmania Mexicana promastigotes LmGT2 that are glucose transport deficient and complemented with the L. Mexicana glucose transporter 2. Activity is measured by DNA content using SYBR green in vitro

Solute carrier family 2, facilitated glucose transporter member 1 (Homo sapiens), sequence (P11166 whole entry): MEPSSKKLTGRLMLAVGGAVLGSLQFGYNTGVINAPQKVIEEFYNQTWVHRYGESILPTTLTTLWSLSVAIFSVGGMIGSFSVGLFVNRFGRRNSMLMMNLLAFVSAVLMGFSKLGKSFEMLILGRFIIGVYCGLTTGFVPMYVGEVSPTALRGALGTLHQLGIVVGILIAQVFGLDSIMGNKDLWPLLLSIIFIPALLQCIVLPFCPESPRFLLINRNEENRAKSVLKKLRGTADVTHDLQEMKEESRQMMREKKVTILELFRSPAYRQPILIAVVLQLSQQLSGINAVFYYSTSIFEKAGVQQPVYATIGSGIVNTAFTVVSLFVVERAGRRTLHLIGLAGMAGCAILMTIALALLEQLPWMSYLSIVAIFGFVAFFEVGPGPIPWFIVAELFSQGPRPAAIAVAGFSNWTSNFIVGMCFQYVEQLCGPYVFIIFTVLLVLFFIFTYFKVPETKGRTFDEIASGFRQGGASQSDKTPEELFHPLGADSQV

SMILES | inhibition [1] | inhibition [2] | inhibition [3]
O=C(Nc1cccc(C(F)(F)F)c1)N1CCOC(CCN2CCC3(CCc4ccccc43)CC2)(c2ccc(Cl)c(Cl)c2)C1 (centres undefined) | 5.08% | 4.51% | 2.55%
OCC1CCN(Cc2ccc(-c3cccc(-c4nc5cc(F)ccc5[nH]4)c3)cc2)CC1 | -1.93% | -1.06% | -1.42%
CCC(C)C(COC(=O)c1cc(OC)c(OC)c(OC)c1)N(C)CCN(C)C(COC(=O)c1cc(OC)c(OC)c(OC)c1)C(C)CC (centres undefined) | 1.76% | 1.28% | -0.47%
COc1cc(NC(=O)Nc2cc(C)nc3ccccc23)cc(OC)c1 | 0.54% | 0.94% | 2.05%
Nc1cccc(CNCc2cccc(-c3cccc(-c4nc5cc(C(F)(F)F)ccc5[nH]4)c3)c2)c1 | 1.23% | -0.22% | 1.43%
Cc1cccc2nc(-c3ccc(-c4cccc(C(=O)NCCN5CCCC5)c4)s3)[nH]c12 | 10.1% | 10.7% | 9.13%
Cc1nc(O)c2c(ccc3ccc(CNc4ccc(C(=O)N[C@@H](CCC(=O)O)C(=O)O)c(F)c4)cc32)n1 | -0.83% | 0.87% | -0.16%
O=S(=O)(c1ccc(OCc2ccc(Cl)cc2)cc1)c1cc2c(cc1OCc1ccccc1)CCN(CC1CC1)CC2 | 0.01% | -1.17% | -3.24%
Fc1ccc(-c2cncc(-c3ccc(F)cc3)n2)cc1 | 9.28% | 6.64% | 8.06%
CCCCCCN1CCC(NCc2ccc(C(F)(F)F)cc2)CC1 | 2.05% | 1.54% | 5.77%
N=c1n(Cc2ccccc2)c2ccccc2n1CC(O)c1ccc(Cl)cc1 (centres undefined) | 1.36% | 2.09% | 1.14%
CCCC(CNCc1cccc(OC(F)(F)F)c1)CNc1cc(=O)c2ccccc2[nH]1 (centres undefined) | 3.23% | 3.46% | 2.94%
NC(=O)c1ccccc1OCC(=O)Nc1cccc(-c2ccc(-c3nc4ccccc4[nH]3)cc2)c1 | 8.01% | 6.11% | 2.43%
CN1CCN(c2ccc(-c3cc(-c4ccncc4)c(-c4ccc(Cl)c(O)c4)o3)cc2)CC1 | -0.86% | 0% | -1.14%
c1cncc(-c2cc(N3CCCCC3)nc(-c3ccncc3)n2)c1 | 8.22% | 6.14% | 4.53%
CCCCC1(NC(=O)[C@@H](Nc2ccc(C#N)c3ccccc23)C2CCCCC2)CCCCC1 | -1.28% | -0.56% | -0.93%
N=C(N)c1ccc(C=Cc2ccc(C(=N)N)cc2O)cc1 | -0.26% | -0.04% | -0.9%
O=C(c1ccc(Cl)cc1)C1CCN(CCCOc2ccc3c(c2)CCNCC3)CC1 | 1.04% | 4.76% | 0.17%
O=C(N1CCN(c2cccc(C(F)(F)F)c2)CC1)C(Cl)(Cl)Cl | 0.96% | 5.03% | 1.47%
CCCCNc1nccc2ccc(-c3ccncc3)cc12 | 3.45% | 4.02% | 4.26%
Cn1cccc1C(=O)C(=O)Nc1ccc(-c2ccc(-c3nc4cc(F)ccc4[nH]3)cc2)cc1 | 8.15% | -0.07% | -0.45%
CC(C)(C)c1nn(-c2ccc(Cl)cc2)c2[nH]c(=O)c(CNCc3cccs3)cc12 | 3.3% | 3.24% | 2.34%
Cc1ccc(NC(=O)c2ccc3ncccc3c2)cc1OC1CCN(Cc2ccco2)C1 (centres undefined) | 0.45% | 1.05% | 1.55%
CCc1cn(CC(=O)N(CCOc2ccc(-c3ccc(C(F)(F)F)cc3)cc2)CCN(CC)CC)c(SCc2ccc(F)cc2)nc1=O | 0.38% | 0.65% | -0.06%
CCOC(=O)c1ccc2[nH]c(-c3ccc(C(=O)NC4CCN(Cc5ccccc5)CC4)s3)nc2c1 | 4.45% | 4.85% | 0.16%

SMILES | inhibition [1] | inhibition [2] | inhibition [3]
Cc1nc(C)c(-c2ccc(Oc3cc(Cl)cc(Cl)c3)cc2)c(O)c1Br | 1.01% | 2.38% | -1.58%
CC1CCCCN1CCCNc1nc(NCc2ccccc2)c2ccccc2n1 (centres undefined) | 23.1% | 31.8% | 10.2%
COc1cc2nc(N3CCN(C(=O)c4cccc(I)c4)CC3)nc(N)c2cc1OC | 5.23% | 3.9% | -0.04%
CCN(C(=O)NC)C1c2cc(C#N)ccc2OC(C)(C)C1O (centres undefined) | 2.85% | 1.33% | 1.87%
CC(C)c1ccc(CN2CCCCC(NC(=O)c3cc(-c4cccc(F)c4)cs3)C2)cc1 (centres undefined) | -2.71% | 3% | 0.54%
CCOC(=O)C1=C(C)N=c2sc(=Cc3cc(Cl)ccc3O)c(=O)n2C1c1cc(OC)c(OC)cc1Br (centres undefined) | 7% | 6.74% | 11.5%
O=C(NCC1CCN(CC2CCCCC2)C1)c1cc(-c2cccc(C(F)(F)F)c2)cs1 (centres undefined) | -1.1% | -0.44% | -2.1%
Cc1noc(-c2ccc3c(c2)CCN(CCC2CCC(NC(=O)/C=C/c4ccc(F)cc4)CC2)CC3)n1 (centres undefined) | 0.93% | -1.07% | -0.23%
O=C(N[C@@H](CC1CCCCC1)C(=O)NC1CC1)c1ccc(O)c(-c2cccc(C(F)(F)F)c2)c1 | 3.48% | 2.6% | 3.88%
C=CCc1cc(Br)ccc1OCCCON1C(N)=NC(N)=NC1(C)C | 19.1% | 27.3% | 17.7%
Cc1cc(CNCCCCCCNCc2ccc(Cl)cc2)ccc1O | 9.89% | 7.77% | 9.18%
CCNc1cc(C)nc(Nc2ccccc2)n1 | 15.2% | 5.92% | 3.47%
CCNc1cc(C)nc(Nc2ccc(NS(=O)(=O)c3ccccc3)cc2)n1 | 17.8% | 11% | 5.64%
O=C(NC1CC1)C1CCN(Cc2cc3ccccc3n2Cc2ccc(Cl)cc2)CC1 | -2.52% | -1.61% | -1.79%
CCN(CC)CCN(Cc1ccc(-c2ccc(C(F)(F)F)cc2)cc1)C(=O)Cn1c(SCc2ccc(F)cc2)nc(=O)c2ccccc21 | 4.02% | 1.11% | 1.8%
CCS(=O)(=O)Nc1ccc2[nH]cc(C3CCN(CCC4CCN(C(=O)/C=C/c5ccc(Cl)c(Cl)c5)CC4)CC3)c2c1 | 2.73% | 4.42% | 1.91%
COc1ccc(S(=O)(=O)NC2CCN(CCNC(=O)Nc3cc(C)nc4ccccc34)C2)cc1 (centres undefined) | -0.6% | -0.21% | -0.75%
Cc1nc2nc(N)nc(N)c2c(C)c1Cc1ccc(C(F)(F)F)cc1 | 32.9% | 38.8% | 28.9%
Cc1ccccc1CCNC(=O)c1ccc(N2CCN(c3ccncc3)CC2)nc1 | 3.94% | 1.96% | 0.46%
CNC(=O)c1cc(NCCCNCc2ccc(Cl)c(C(F)(F)F)c2)nc2ccccc12 | -1.98% | -1.73% | -2.48%
Nc1cc(-c2ccc(Br)cc2O)nc2ccccc12 | 1.51% | 0.65% | 2.06%
CN1CCCC1CCNCc1ccc(-c2ccc(CNCCc3ccccc3)cn2)cc1 (centres undefined) | 1.95% | 2.41% | 4.27%
Cc1ccc(F)c(NC(=O)c2c(-c3c(F)cccc3Cl)noc2C)c1 | -0.89% | 2.09% | 1.42%
COc1cc2c(c(Cl)c1OC)CCN(Cc1ccccc1)CC2c1ccc(C(N)=O)cc1 (centres undefined) | 2.24% | 1.77% | 1.62%
CCNc1cc(C)nc(Nc2ccc(NC(=O)C3CCCC3)cc2)n1 | 8.61% | 6.7% | 3.57%

SMILES | inhibition [1] | inhibition [2] | inhibition [3]
CCN(CC)CCn1c(=N)n(CC(=O)c2ccc(-c3ccccc3)cc2)c2ccccc21 | 0.58% | 1.91% | 2.35%
CC(C)C[C@@H](C(=O)N[C@@H](CCCCNC(=O)OCc1ccccc1)C(=O)Nc1nccs1)[C@H](C)N(O)C=O | 3.19% | 3.38% | 0.49%
O=C(NC1CCC(N2CCC(c3nc4ccccc4s3)CC2)CC1)c1cc2ccccc2[nH]1 (centres undefined) | -0.44% | -2.33% | -1.51%
COCCn1c(-c2cccc(Cl)c2)nn(-c2ccc([N+](=O)[O-])cc2C#N)c1=S | 3.84% | -0.81% | 3.5%
O=S(=O)(Nc1cccc(CCN2CCCCC2CCN2CCCC2)c1)c1cccc2ccccc12 (centres undefined) | 1.15% | 2.49% | -0.21%
COc1cc2nc(N(C)C)nc(Nc3ccc4c(cnn4Cc4ccccc4)c3)c2cc1OC | -0.58% | -0.17% | 2.85%
COc1ccc2nc3cc(Cl)ccc3c(NCCCCN)c2c1 | 2.17% | 1.49% | 0.04%
COc1cc2c(cc1COc1ccccc1)CCN1Cc3cc(OC)c(OC)cc3CC21 (centres undefined) | 1.91% | 0.8% | -6.12%
O=C(N[C@@H](Cc1ccccc1)[C@H](O)CNC1CCCc2ccccc21)c1cc(C2CCCC2)cc(N2CCCC2=O)c1 (some centres undefined) | -0.02% | 0.77% | -0.94%
CC(Nc1nc(Nc2ccc(F)cc2)nc(SCC(N)=O)n1)c1ccccc1 (centres undefined) | 0.82% | 1.3% | 0.81%
COc1ccc2nccc([C@@H](O)CN3CCC(NC(=O)/C=C/c4cccc(C)c4)CC3)c2c1 | 11% | 9.47% | 3.43%
CCc1ccc(NC(=O)c2ccc(CN3CCCN(Cc4ccc(C)s4)CC3)cc2)cc1 | 3.79% | 5.06% | 2.95%
COc1ccc2nc3cc(Cl)ccc3c(NCCNCC(O)CO)c2n1 (centres undefined) | 7.93% | 6.76% | 5.98%
COc1c(C2CCN(CCCCNC(=O)C=Cc3cc4cc(Cl)ccc4o3)CC2)ccc2c1CCCC2 | 2.11% | 0.56% | 0.08%
CN1CCN(CCCNCc2ccccc2-c2cccc(CNCc3ccc4c(c3)OCO4)c2)CC1 | -1.31% | -0.45% | 2.45%
COc1ccccc1C1CCN(CCCCNC(=O)c2ccc(NC(=O)c3ccc(Cl)cc3)cc2)CC1 | 1.27% | 3.41% | 2.05%
COc1ccc(CNC2CCN(C)CC2)cc1-c1cccc(S(=O)(=O)NCc2ccccc2)c1 | 1.72% | 1.62% | 0.24%
CCCN(c1ccc(O)c(CN2CCCCC2)c1)c1ccc([N+](=O)[O-])cn1 | 1.28% | 0.61% | 1.09%
CC(=O)Nc1cccc(NC(=O)CSc2ccc(-c3nc4ccccc4[nH]3)cn2)c1 | 0.84% | -0.63% | -0.27%
CCCN(CC1CC1)c1ncc(-c2cccc(CNCCC3CCCN3C)c2)cn1 (centres undefined) | 98.4% | 26.8% | 104%
Cc1ccc2c(=NN=Cc3ccc(Cl)cc3)cc(C)[nH]c2c1 | 4.64% | 4.7% | 2.66%
COc1cc2c(cc1C(F)(F)F)N(C(=O)Nc1cc(-c3ccncc3)cc(-c3cccnc3)c1)CC2 | 3.84% | -0.38% | -0.7%
COc1ccc(CNC2CCN(c3ccc(NC(=O)c4cccc(Cl)c4)cc3)CC2)cc1OC | 2.25% | 1.47% | 0.61%
